# FEN1 inhibitor: inhibitors of human flap endonuclease 1; P39748; AID 588795; 0.35% of 390,000 active; Potency, µM (highest dose often 114 µM), inactives show top-dose activity change, negative = inhibition, hits mostly inhibitors; Recombinant FEN1 flap cleavage, fluorescence, 15 min; note: % is set by controls: 0 for no effect and ±100 for the full control effect; nearly all actives have a fitted effect of over 65% in size
#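 Reaction started by adding substrate (50 nM final) to 10 nM enzyme after 15 min room-temperature compound preincubation. Reads at 0 and 15 min, with data normalized and fitted to a four-parameter Hill equation.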
# Pol eta inh-1: inhibitors of human DNA polymerase eta; Q9Y253; recombinant Pol eta, fluorescent DNA replication assay; Potency, µM (doses to about 114 µM), inactives show at the top dose activity change, negative = inhibition, usual class: inhibitors; 1.2% of 390,000 active; AID 588591; note: % is set by controls: 0 for no effect and ±100 for the full control effect
#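 Fluorescent replication assay: 50 nM final substrate added after a 15 min room-temperature compound preincubation with 10 nM enzyme. Signal taken at 0 min and again at 10 min.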
# POLB inh: DNA polymerase beta (human) inhibition. P06746. Pol beta primer extension/strand displacement, fluorescence kinetic. Potency, µM (highest dose often 114 µM), inactives show top-dose activity change, negative = inhibition, hits mostly inhibitors. 1.3% of 340,000 active. AID 485314; note: % is set by controls: 0 for no effect and ±100 for the full control effect
#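 Pol beta (10 nM) and compounds were preincubated 15 min at room temperature, then 50 nM substrate (final) started primer extension/strand displacement. Reads were taken at 0 and 10 min; concentration-response data were fitted to a four-parameter Hill equation.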
# Pol kappa inh-1: inhibitors of human DNA polymerase kappa | purified Pol kappa, fluorescent DNA synthesis assay, 10 min | 0.53% of 400,000 active | AID 588579 | Potency, µM (highest dose often 107 µM), inactives show top-dose activity, negative = inhibition, most hits filed as inhibitors | Q9UBT6; note: % is set by controls: 0 for no effect and ±100 for the full control effect
#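 Kinetic fluorescence screen: compound preincubated 15 min RT with 10 nM enzyme; 50 nM substrate (final) initiates; reads at 0/10 min.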
# WRN helicase inh: inhibitors of human WRN helicase. 0.46% of 360,000 active. AID 651768. WRN helicase unwinding, fluorescent forked duplex, kinetic. Potency, µM (titrated, usually from 114 µM), without a hit: at the top dose activity change, negative = inhibition, actives largely listed as inhibitors; note: % is set by controls: 0 for no effect and ±100 for the full control effect; nearly all actives have a fitted effect of over 55% in size
#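 Kinetic fluorescence helicase assay: unwinding of a quenched forked DNA duplex (100 nM final) with 2 mM ATP final raises red fluorescence (525/598 nm). Compounds sat 15 min at room temperature with 20 nM WRN beforehand.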
# Pol iota inh: DNA polymerase iota (human) inhibition | Q9UNA4 | Pol iota fluorescent replication assay, 10 min | Potency, µM (series often up to 115 µM), for the others: at the top dose activity, negative = inhibition, most hits filed as inhibitors | 1% of 390,000 active | AID 588590
#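 Fluorescent replication assay read twice, at 0 min and 10 min after adding 50 nM (final) substrate. Enzyme (10 nM) and compounds were first incubated 15 min at room temperature; enzyme-free buffer wells were negative controls.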
# PGK validate: TbPGK inhibition, hit validation; shares compounds with Pol kappa inh-1; TbPGK coupled GAPDH assay, Kinase-Glo luminescence; Potency, µM (top dose mostly 57.5 µM), for the others: at the highest dose activity change, negative = inhibition, usual class: inhibitors; 79% of 500 active; note: % is set by controls: 0 for no effect and ±100 for the full control effect; nearly all actives have a fitted effect of over 65% in size
# POLI cherry-pick: Human Pol iota inhibitor confirmatory assay. shares compounds with Pol kappa inh-1. Pol iota primer extension, TAMRA/BHQ fluorescence. Potency, µM, hits mostly inhibitors. 77% of 1,500 active
# Pol kappa inh-2: confirmation of human DNA polymerase kappa inhibitors. Potency, µM, usual class: inhibitors. shares compounds with Pol eta inh-1. purified Pol-kappa, fluorescent strand-displacement substrate. 76% of 920 active
# Pol eta inh-2: confirmation of human DNA polymerase eta inhibitors. 64% of 2,600 active. Pol eta primer extension, TAMRA/BHQ fluorescence, 10 min. Potency, µM, hits mostly inhibitors. shares compounds with Pol eta inh-1
# Starred values were filed as active, the others as inactive; ? = inconclusive; · = no result shown; [ ] = another dose, or the depositor's remark. Only some compounds are listed: those with a hit (about 2.4% of all), similar ones and a draw of the others. Calls come from the whole dose curve; as a rule, active = well fitted curve in the direction sought with a large enough effect; inconclusive = small, poorly fitted or top-dose-only effect, or another doubt; inactive = no such curve, though single readings can be large; an effect the other way counts as inactive or inconclusive. Potency is the fitted concentration of half-maximal effect.
SMILES,FEN1 inhibitor,Pol eta inh-1,POLB inh,Pol kappa inh-1,WRN helicase inh,Pol iota inh,POLI cherry-pick,Pol eta inh-2,others
Cc1c(C(=O)O)sc2nc(/C=C/c3ccccc3OC(F)F)[nH]c(=O)c12,?,?,40µM*,-1%,-4%[11.6 µM],?,75*,?,
CCc1ccc(NC2=NC(C(=O)c3ccccc3)CC(=O)N2)cc1 (configuration not stated),0%,-2%,?,-7%,1%,13%,·,·,
Cc1cc(/C=C(\C#N)C(=O)NCc2ccco2)c(C)n1-c1ccc(C(=O)O)cc1,10%,20µM*,?,?,-11%,40µM*,67*,27*,
CCOc1nc(Nc2ccc(OC)cc2)nc(OCC)n1,-9%,20µM*,1%,?,-34%[57.1 µM],?,67*,?,
NS(=O)(=O)c1ccc(N=Nc2ccc(=O)[nH]c2O)cc1,79µM*,10µM*,6.3µM*,?,50µM*,?,38*,?,PGK validate=5.2µM*;Pol kappa inh-2=15*
CC(C)(C)NS(=O)(=O)c1ccc(CCC(=O)NCc2ccco2)cc1,-12%,1%,1%,-7%,-10%,15%,·,·,
CC[n+]1c(/C=C/c2ccc(OC(C)=O)c(OC)c2)ccc2ccccc21,?,-9%,11%,6%,-6%,11%,·,·,
Nc1c(C(=O)c2ccccc2)sc(Nc2ccc(Cl)c(Cl)c2)c1C(=O)Nc1ccccc1,-6%,-22%,-9%,-2%[60.1 µM],·,8%,·,·,
CCc1ccc2occ(CC(=O)Nc3c(C(=O)Nc4ccc(OC)cc4)oc4ccccc34)c2c1,-12%,-19%,-27%,-15%,·,28%,·,·,
C#CCOCCOCCOCCNc1nc(N2CCN(C(=O)CCCCCCCCCCNC(=O)Cn3cc(CCCCCN)nn3)CC2)nc(N2CCN(C(=O)CCCCCCCCCCNC(=O)[C@@H](CCC(=O)O)n3cc(CCCCCN)nn3)CC2)n1,7%,-15%,·,16%,0%,?,·,·,
O=C(/C=C/c1ccco1)N1CCN(S(=O)(=O)c2ccccc2)CC1,11%,18µM*,·,?,-32%,50µM*,·,?,PGK validate=9.2µM*;Pol kappa inh-2=?
O=C(O)c1ccccc1/C=N/NC(=O)c1cc(-c2ccco2)nc2ccccc12,?,3.2µM*,8.9µM*,35µM*,?,?,17*,7.6*,
COC(=O)C1(Cc2ccc(O)cc2)OC(=O)C(O)=C1c1ccc(O)cc1 (configuration not stated),?,11µM*,20µM*,?,?,13µM*,42*,27*,
NC1=C(Cl)C(=O)c2ccccc2C1=O,?,-7%,·,-16%,-7%,-6%,·,·,
Cc1ccc(-c2nnc(SCc3ccccc3C#N)o2)cc1,3%,-19%,-12%,-23%,·,-1%,·,·,
COc1ccc(CNC(=O)C2Cc3ccccc3CN2C(=O)c2ccco2)cc1 (configuration not stated),-4%,-14%,?,-2%,-6%,5%,·,·,
Cc1ccccc1CNC(=O)C1CCCN(c2nnc(C)c3c(C)n(-c4ccccc4)nc23)C1 (configuration not stated),?,?,?,-11%,-11%[57.1 µM],2%,·,·,
O=C(O)/C(=C\c1ccc(Cl)c([N+](=O)[O-])c1)c1ccc(S(=O)(=O)N2CCCC2)s1,-18%,22µM*,·,?,-4%[11.6 µM],40µM*,?,?,Pol kappa inh-2=?
O=C1C=C(Nc2ccccc2C(=O)O)c2ccccc2C1=O,?,28µM*,?,-18%,-36%[57.1 µM],18µM*,67*,38*,
CCOC(=O)C1CCCN(C(=O)Cn2ncc3c4ccccc4n(Cc4ccc(F)cc4)c3c2=O)C1 (configuration not stated),-2%,-17%,2%,-7%,·,4%,·,·,
COc1cc(/C=C2/C(=N)N3C(=NC2=O)SN=C3S(C)(=O)=O)ccc1OS(=O)(=O)c1ccc(C)cc1,-20%,79µM*,?,-28%,?,?,?,30*,
O=C(O)C1CCNCC1,·,0%[57.1 µM],0%[57.1 µM],4%[60.1 µM],·,-7%[58.9 µM],·,·,
O=C(NCCc1ccccc1)c1ccc(NC(=O)C2CCC2)cc1,11%,1%,·,-2%,6%,-6%,·,·,
CN1C(=O)CC(c2ccccc2)CC1=O,-10%,-3%,·,-2%,-4%,-42%,·,·,
Cc1ccc2c(C)c(C)c(=O)n(C)c2c1,-17%,-16%,·,-7%,-1%,27%,·,·,
SMILES,FEN1 inhibitor,Pol eta inh-1,POLB inh,Pol kappa inh-1,WRN helicase inh,Pol iota inh,POLI cherry-pick,Pol eta inh-2,others
O=C1/C(=C/c2ccco2)Cc2ccccc21,-16%,-4%,?,?,-17%,?,·,·,
CCOC(=O)CN1C(=O)S/C(=C/c2ccc(C)o2)C1=O,0%,-12%,-21%,-15%,0%,77%,·,·,
COc1ccc(-c2cc(C(F)(F)F)c3c(n2)sc2c(O)cc(=O)[nH]c23)c(OC)c1,?,13µM*,56µM*,20µM*,?,?,67*,67*,
O=C(COC(=O)c1ccc(Br)o1)Nc1ncc(Cl)cc1Cl,-8%,?,?,-42%,-27%,?,·,·,
O=C(NCc1ccco1)c1cccc2c1C(=O)c1ccc(/C=C/c3ccccc3)cc1S2(=O)=O,?,14µM*,·,?,-14%[11.6 µM],25µM*,42*,38*,Pol kappa inh-2=19*
O=C(O)CCN1C(=O)/C(=C/c2cn(-c3ccccc3)nc2-c2cccs2)SC1=S,?,35µM*,-16%,89µM*,-22%[11.6 µM],32µM*,19*,43*,

# Bioassay records: PubChem, National Center for Advancing Translational Sciences (NCATS)
